Screening data deposited in PubChem by The Scripps Research Institute Molecular Screening Center.
The list is not random: actives were taken first. Their share in the collection is about 2.8%.
SMARCA2 activ: increases SMARCA2 function in MMTV reporter cells | MG213 cells, MMTV-luciferase reporter, dexamethasone, overnight | activation, % at 9.1 µM | 1% of 370,000 active | AID 652017; in the data active = activation above about 7.8%
MsrA act: activates bovine MsrA enzyme | activation, % at 10.6 µM | purified bovine MsrA, absorbance read-out | 0.3% of 360,000 active; in the data active = activation above about 7.5%
MsrA inhibitor: inhibitors of bovine MsrA | purified bovine MsrA, absorbance read-out | inhibition, % at 15.5 µM | 0.75% of 360,000 active; in the data active = inhibition above about 4.5%
proKLK7 act: proKLK7 (human) activation, primary screen; P49862; purified proKLK7, EDANS-DABCYL substrate fluorescence; 100% is mature enzyme control, 0% vehicle; activation, % at 7 µM; 0.9% of 370,000 active; AID 652039;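 active = activation above the mean of all tested compounds plus 3 SD, computed per campaign excluding outliers beyond control limits, cut at about 13% in these data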
Target sequence (P49862 whole entry, looked up): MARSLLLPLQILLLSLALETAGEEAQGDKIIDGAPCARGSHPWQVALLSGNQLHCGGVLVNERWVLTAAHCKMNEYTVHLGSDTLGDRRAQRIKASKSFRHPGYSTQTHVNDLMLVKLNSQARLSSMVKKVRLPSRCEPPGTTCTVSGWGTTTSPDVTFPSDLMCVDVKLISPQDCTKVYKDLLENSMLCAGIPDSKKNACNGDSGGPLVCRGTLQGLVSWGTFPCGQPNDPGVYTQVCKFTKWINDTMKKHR
KLK7 act conf: proKLK7 activation, confirmation; shares compounds with proKLK7 act; purified proKLK7, EDANS-DABCYL substrate fluorescence; scaled: vehicle 0, mature enzyme 100; activation, % at 7 µM; 68% of 3,200 active; AID 686949;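 active = activation, as change over the incubation, above the mean of all tested compounds plus 3 SD, cut at about 13% in these data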
EDANS interfere: fluorescence interference counter-screen for KLK7 activators | shares compounds with proKLK7 act | EDANS-DABCYL substrate fluorescence interference, no enzyme, 4 h; solvent 0%, active enzyme control 100% | activation, % at 7 µM | 80% of 3,200 active | AID 686952;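 active = activation above the all-compound mean plus 3 SD, ignoring values outside control-based bounds, cut at about 4.8% in these data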;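 note: value is the 4 h activation minus the activation read at time zero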
K7 EDANS ctr: counter-screen for kallikrein-7 activators: EDANS-DABCYL interference, dose response. shares compounds with proKLK7 act. EDANS-DABCYL peptide fluorescence interference, no enzyme. EC50, µM. 20% of 250 active;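 active = compounds that raise the fluorescence signal in this interference counterscreen, with EC50 at or below 10 µM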;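 note: intact quenched peptide substrate alone read at 355 nm excitation and 520 nm emission; signal is fluorescence gain from T0 to T4 after four hours at room temperature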
A number is an active result; 0 = inactive; - = no result given.

SMILES	SMARCA2 activ	MsrA act	MsrA inhibitor	proKLK7 act	KLK7 act conf	EDANS interfere	others
N#Cc1ccc(CSc2nnc(NC(=O)c3ccc4ncsc4c3)s2)cc1	0	0	0	0	-	-
Cc1oc2cc(O)ccc2c(=O)c1N1C(=O)c2ccccc2C1=O	0	0	0	344	298	301
CCN(C(=O)COC(=O)c1[nH]c(=O)[nH]c(=O)c1N)c1ccccc1	0	0	0	13	24	28
CC(=O)COc1ccc2cc(-c3ccccc3)c(=O)oc2c1	0	0	0	23	57	73
O=S(=O)(c1ccc(F)cc1)N1CCCc2nc(-c3ccccc3)ccc21	0	-	0	0	-	-
Cc1cc(NCCCCO)n2c(nc3ccccc32)c1C#N	0	0	0	43	47	37	K7 EDANS ctr=0
Cc1cc(=O)oc2c(O)c(O)ccc12	0	0	0	0	-	-
CC(=O)c1ccc2noc(-c3cccc(F)c3)c2c1	0	0	0	0	-	-
COc1cc(C(=O)N/C(=C\c2cn(S(=O)(=O)N(C)C)c3ccccc23)C(=O)NCCCO)cc(OC)c1OC	0	0	0	0	-	-
COc1c2c(cc3c1c(=O)c1ccccc1n3C)OCO2	0	-	0	45	56	77
CCC(CC)C(C(=O)NCc1ccccc1)N(C)Cc1ccc(Cl)c(Cl)c1 (stereo not given)	0	-	0	0	-	-
CCCCC[C@H](O)/C=C/C1C(=O)C=C[C@H]1C/C=C\CCCC(=O)OC (stereo not given in full)	0	0	0	0	-	-
CN(C)CCCNc1oc(-c2ccc(Cl)cc2)nc1C#N	0	0	0	34.3	23.6	21.1
CC(C)N1CC=C2C(C#N)=C(N)C(C#N)(C#N)C(c3ccccc3)C2C1 (stereo not given)	0	0	0	16	29	28
COC(=O)Cc1c(C)c2ccc(O)c(CNCc3ccc(OC)c(OC)c3)c2oc1=O	0	0	0	63	77	65	K7 EDANS ctr=0
Cc1ccc(N2C(=O)CCSC23C(=O)Nc2ccccc23)cc1 (stereo not given)	0	0	0	0	-	-
N/C(=N\OC(=O)c1ccco1)c1ccccc1	0	0	0	0	-	-
CCCOc1ccc2c(=O)c(N3C(=O)c4ccccc4C3=O)c(C)oc2c1	0	0	0	0	-	-
N#CCn1cc(/C=N/NC(=O)c2cc3c(ccc4ccccc43)o2)c2ccccc21	0	0	0	35	0	0
COc1ccc(NC(C)=O)cc1NC(C)c1nc2sc(C)c(C)c2c(=O)[nH]1 (stereo not given)	0	0	0	16	0	9.3
COc1ccc2cc(C(=O)C3CCCN(C(=O)c4cccnc4)C3)ccc2c1 (stereo not given)	0	0	0	22	57	47	K7 EDANS ctr=0
COc1ccc(C2C=C(c3ccc(C)c(C)c3)Nc3ncnn32)c(OC)c1OC (stereo not given)	0	0	0	18.1	23.8	30.5
CC(=O)c1cc(-c2ccc(S(C)(=O)=O)cc2)c(=O)n2c1CCC2	0	-	-	0	-	-
COc1cc2cncc(Cc3ccccc3)c2cc1O	0	0	0	22	17	21
O=C(CNc1cccc(S(=O)(=O)N2CCCCC2)c1)Nc1ccc(C(F)(F)F)cc1	0	0	0	0	-	-
SMILES	SMARCA2 activ	MsrA act	MsrA inhibitor	proKLK7 act	KLK7 act conf	EDANS interfere	others
CCN(CC)C(=O)CC[C@H]1CC[C@]2(CCCN(C(=O)c3ccccc3)C2)O1	0	-	-	0	-	-
COc1ccc(OC)c(/C=N\NC(=O)c2c(C)nc3cc(C)ccn23)c1	0	0	0	16	24	0	K7 EDANS ctr=0
Cc1c(Cl)cccc1N1C(=O)CC(N(O)c2ccccc2)C1=O (stereo not given)	0	0	0	759	676	671
CNc1cncc(-c2cccnc2)n1	0	0	0	67	76	79
NC(Cc1ccc(F)cc1)c1csc(NC(=O)NC(c2ccccc2)c2ccccc2)n1 (stereo not given)	0	0	0	0	-	-
O=C(C1CCCCC1)n1ccc2ccc(-c3ccc4ccn(Cc5ccccc5)c4c3)cc21	0	-	-	0	-	-
COc1cccc(CNC(=S)Nc2ccc3c(c2)c(=O)n(C)n3Cc2csc(C)n2)c1	0	0	0	15	0	0
Cc1ccccc1NC(=O)Cc1nc(COC(=O)CSc2ccc(F)cc2)cs1	0	0	0	0	-	-
CC(Cc1ccccc1)NC(=O)/C=C/c1ccc([N+](=O)[O-])cc1 (stereo not given)	0	0	0	0	-	-
O=C1c2ccccc2NC(c2ccccn2)N1c1ccc(Cl)cc1 (stereo not given)	0	0	0	0	-	-
CC(=O)Nc1ccc(S(=O)(=O)NCCc2cn3nc(C)c(C)nc3n2)cc1	0	0	0	16.4	61.8	55.2
O=C(Cc1ccccc1)Nc1ccc2c(c1)CCC2	0	0	0	0	-	-
CN1CCN(CCCNC(=O)c2ccc3c(c2)N(Cc2ccccc2)CCS3)CC1	0	0	0	15	0	0
COC(=O)c1c(N)n(CCCN2CCOCC2)c2nc3ccccc3nc12	0	0	0	43	75	80
Cc1ccccc1NC(=O)OC1CCC12CCCCC2 (stereo not given)	0	-	-	0	-	-
C=CCNc1sc(C(=O)c2ccc(C)cc2)c(N)c1C#N	0	0	0	185.6	22.4	15.0	K7 EDANS ctr=0
Clc1ccc(-c2cn3cccnc3n2)cc1	0	0	0	22	53	69
O=C1Nc2ccc(S(=O)(=O)N3CCOCC3)c3cccc1c23	0	0	0	35	58	57
COc1cccc(/C=C/C(=O)Nc2ccc(C(=O)Nc3cccc(S(N)(=O)=O)c3)cc2)c1OC	0	0	0	77	79	83
C=CCOc1c2ccc(C(=O)NCc3ccccc3OC)cc2nn1C	0	0	0	14	0	15
CC1C(=O)N(Cc2cn(CCC3OCCCO3)nn2)CCS(=O)(=O)N1Cc1ccc(-c2ccncc2)cc1 (stereo not given)	0	0	0	0	-	-
COc1cc(/C=N/NC(=O)c2ccc(CSc3nncn3C)cc2)ccc1OCC(=O)N1CC(C)OC(C)C1 (stereo not given)	0	0	0	0	-	-
CCc1cc(=O)oc2c3c(cc(OCC(=O)NCc4ccccn4)c12)OC(C)(C)CC3	0	0	0	20	0	0
Cc1ccc(NC(=S)NC(=O)c2cncc(Br)c2)c(C)c1	0	0	0	0	-	-
CN(C)Cc1c(O)ccc2c(=O)c(-c3ccc(Cl)cc3)coc12	0	0	0	33.0	39.0	37.1
CCOc1ccc(-c2cc(C(=O)NCCCn3ccnc3)c3ccccc3n2)cc1	0	0	0	0	-	-
O=C(Nc1ccccc1F)c1cc2c(s1)-c1ccccc1S(=O)(=O)C2	0	0	0	89	60	93
COc1cc(NC(=O)c2ccco2)c(OC)cc1NC(=O)CCC(=O)Nc1cc(C)ccc1C	0	0	0	31.3	13.7	0	K7 EDANS ctr=0
CC1CCCCC1NC(=O)c1cc2c(=O)n3ccccc3nc2n1C (stereo not given)	0	0	0	41	0	0
